# Inconclusive results are not listed. Where a call stands in place of a potency, no number is given. Active and inactive are the calls of the source. Unless noted, the call rests on the fitted dose curve; in most records, active means well fitted curve in the direction sought with a large enough effect; inconclusive means small, poorly fitted or top-dose-only effect, or another doubt; inactive means no such curve, though single readings can be large; an effect the other way counts as inactive or inconclusive. Where a SMILES comes first, the peptide text is derived from it. The star is where a group is joined. PhAc = O=C(Cc1ccccc1)*
# Key:
# [1] = molecular target: Calcium and integrin-binding protein 1 (Homo sapiens) (UniProt Q99828); assay: Primary qHTS for Identification of Calcium Integrin Binding Protein 1 (CIB1) Competitor (AID 1508620);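 further: GST tagged CIB1 binding a fluorescein labelled alphaIIb integrin peptide tracer; top concentration of the series differs between compounds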
# Calcium and integrin-binding protein 1 (Homo sapiens), sequence (Q99828 whole entry, looked up): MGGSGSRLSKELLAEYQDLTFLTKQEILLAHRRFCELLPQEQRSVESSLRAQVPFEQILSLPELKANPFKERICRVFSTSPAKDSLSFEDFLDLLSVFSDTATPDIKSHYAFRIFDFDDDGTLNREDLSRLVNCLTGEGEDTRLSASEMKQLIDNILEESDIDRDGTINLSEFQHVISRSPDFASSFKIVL
# Summary of the method: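 CIB1-GST (1 uM final) and compound incubated 15 min at room temperature before adding FITC-alphaIIb peptide tracer (100 nM final). Competition for binding read by fluorescence polarization (ex 480, em 540) after another 15 min at room temperature.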
# [2] = molecular target: Cytochrome P450 2D6 (Homo sapiens) (UniProt P10635); assay: Cytochrome P450 family 2 subfamily D member 6 (CYP2D6) small molecule antagonists: luciferase biochemical (cell-free) qHTS assay (AID 1645840; active means well fitted curve in the direction sought with a large enough effect in the repeat runs; an effect the other way counts as inactive or inconclusive; further: nearly all actives have a fitted effect of over 55% in size; further: potency means the concentration at half of the fitted maximal effect)
# Cytochrome P450 2D6 (Homo sapiens), sequence (P10635 whole entry, looked up): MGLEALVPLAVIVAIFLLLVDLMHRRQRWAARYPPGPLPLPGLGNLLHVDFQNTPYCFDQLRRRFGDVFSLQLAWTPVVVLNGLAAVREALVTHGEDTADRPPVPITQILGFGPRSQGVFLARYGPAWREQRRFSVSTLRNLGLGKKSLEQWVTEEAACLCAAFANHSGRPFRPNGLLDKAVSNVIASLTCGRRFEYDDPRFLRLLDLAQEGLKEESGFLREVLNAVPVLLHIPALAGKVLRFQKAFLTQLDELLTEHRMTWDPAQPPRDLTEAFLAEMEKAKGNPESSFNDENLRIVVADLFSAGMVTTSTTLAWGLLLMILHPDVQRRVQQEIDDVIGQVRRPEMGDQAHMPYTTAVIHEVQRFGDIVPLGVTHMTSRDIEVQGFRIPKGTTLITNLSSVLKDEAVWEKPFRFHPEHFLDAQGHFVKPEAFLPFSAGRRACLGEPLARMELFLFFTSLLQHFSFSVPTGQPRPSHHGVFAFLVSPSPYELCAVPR
# Summary of the method: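 P450-Glo luminescent screen: recombinant CYP2D6 enzyme–proluciferin substrate mix preincubated with compound 10 min at room temperature, then NADPH regeneration added for 1 h at room temperature. Detection reagent added for 20 min; luciferin light read as relative luminescence units.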
# [3] = molecular target: Cytochrome P450 2C9 (Homo sapiens) (UniProt P11712); assay: Cytochrome P450 family 2 subfamily C member 9 (CYP2C9) small molecule antagonists: luciferase biochemical (cell-free) qHTS assay (AID 1645842; active means well fitted curve in the direction sought with a large enough effect in the repeat runs; an effect the other way counts as inactive or inconclusive; further: nearly all actives have a fitted effect of over 55% in size; further: potency means the concentration at half of the fitted maximal effect)
# Cytochrome P450 2C9 (Homo sapiens), sequence (P11712 whole entry, looked up): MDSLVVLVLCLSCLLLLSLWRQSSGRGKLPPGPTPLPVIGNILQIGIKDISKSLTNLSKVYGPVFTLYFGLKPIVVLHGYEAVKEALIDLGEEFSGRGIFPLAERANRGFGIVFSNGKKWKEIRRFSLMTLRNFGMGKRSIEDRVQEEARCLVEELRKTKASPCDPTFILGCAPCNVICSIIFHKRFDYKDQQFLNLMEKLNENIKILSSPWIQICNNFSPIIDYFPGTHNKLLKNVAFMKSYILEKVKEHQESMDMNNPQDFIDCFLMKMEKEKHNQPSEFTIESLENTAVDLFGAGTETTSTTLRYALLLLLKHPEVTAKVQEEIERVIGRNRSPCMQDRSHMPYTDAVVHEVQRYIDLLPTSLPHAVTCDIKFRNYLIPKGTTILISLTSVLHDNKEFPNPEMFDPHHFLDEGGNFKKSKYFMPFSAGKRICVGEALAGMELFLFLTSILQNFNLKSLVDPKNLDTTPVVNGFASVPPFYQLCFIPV
# Summary of the method: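 Luminescence, after 20 min with luciferin detection reagent, reflected CYP2C9 turnover during a 1 h NADPH-driven reaction at 37C. Enzyme-substrate mix contained 0.4% bovine serum albumin and was preincubated with compound 10 min at room temperature.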
# [4] = Primary qHTS for inhibitors of nuclear receptor binding SET domain protein 2 (NSD2) in an isogenic RCH-ACV NSD2 p.E1099K mutant (9B) (AID 1645876); further: nearly all actives have a fitted effect of over 70% in size; further: potency means the concentration at half of the fitted maximal effect
# [5] = Primary qHTS for inhibitors of nuclear receptor binding SET domain protein 2 (NSD2) in an RCH-ACV wild type WT cells (2C) (AID 1645877); further: nearly all actives have a fitted effect of over 70% in size; further: potency means the concentration at half of the fitted maximal effect
# [6] = molecular target: Catechol O-methyltransferase (Homo sapiens) (UniProt P21964); assay: Confirmatory Screen for Target Class Profiling of Small Molecule Inhibitors of Methyltransferases (AID 1745852; calls by dose curve; further: potency means the concentration at half of the fitted maximal effect); conditions: MTase-Glo luminescence, SAH detection, recombinant enzyme; measured here: COMT max response; stronger effect = lower value
# Catechol O-methyltransferase (Homo sapiens), sequence (P21964 whole entry, looked up): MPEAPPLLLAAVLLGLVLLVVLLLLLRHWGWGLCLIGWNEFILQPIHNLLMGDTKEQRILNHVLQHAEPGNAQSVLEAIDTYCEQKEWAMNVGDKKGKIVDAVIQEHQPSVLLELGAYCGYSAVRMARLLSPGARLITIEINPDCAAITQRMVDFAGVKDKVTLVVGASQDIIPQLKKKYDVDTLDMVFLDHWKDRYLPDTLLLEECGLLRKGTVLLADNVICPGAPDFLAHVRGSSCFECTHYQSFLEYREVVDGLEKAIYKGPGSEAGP
# [7] = molecular target: Guanidinoacetate N-methyltransferase (Homo sapiens) (UniProt Q14353); assay: as above; conditions: MTase-Glo luminescence, SAH detection, recombinant enzyme; activity change, negative = inhibition: at 57.3 µM (top of the series) unless noted
# [8] = molecular target: Nicotinamide N-methyltransferase (Homo sapiens) (UniProt P40261); assay: as above; conditions: MTase-Glo luminescence, SAH detection, recombinant enzyme; measured here: NNMT max response; stronger effect = lower value
# Nicotinamide N-methyltransferase (Homo sapiens), sequence (P40261 whole entry, looked up): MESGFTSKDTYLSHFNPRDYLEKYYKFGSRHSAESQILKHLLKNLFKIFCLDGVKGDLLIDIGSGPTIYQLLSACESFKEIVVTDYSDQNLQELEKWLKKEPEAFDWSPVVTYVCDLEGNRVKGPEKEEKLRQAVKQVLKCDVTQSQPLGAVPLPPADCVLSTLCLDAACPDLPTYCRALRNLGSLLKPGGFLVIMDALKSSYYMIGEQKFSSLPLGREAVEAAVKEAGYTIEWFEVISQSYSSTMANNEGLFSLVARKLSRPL
# [9] = molecular target: Phenylethanolamine N-methyltransferase (Homo sapiens) (UniProt P11086); assay: as above; conditions: MTase-Glo luminescence, SAH detection, recombinant enzyme; measured here: PNMT max response; stronger effect = lower value
# Phenylethanolamine N-methyltransferase (Homo sapiens), sequence (P11086 whole entry, looked up): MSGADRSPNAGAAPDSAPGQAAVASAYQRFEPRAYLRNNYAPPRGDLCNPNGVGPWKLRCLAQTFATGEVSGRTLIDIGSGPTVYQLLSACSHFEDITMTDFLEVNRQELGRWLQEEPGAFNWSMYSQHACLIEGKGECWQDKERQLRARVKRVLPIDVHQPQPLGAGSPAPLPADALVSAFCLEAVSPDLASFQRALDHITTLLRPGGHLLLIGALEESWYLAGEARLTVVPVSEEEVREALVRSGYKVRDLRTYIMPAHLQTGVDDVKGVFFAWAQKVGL
# [10] = molecular target: N-terminal Xaa-Pro-Lys N-methyltransferase 1 (Homo sapiens) (UniProt Q9BV86); assay: Confirmatory qHTS for Inhibitors of N-terminal methyltransferase 1 (NTMT1): MTaseGlo Assay (AID 1645874);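 further: luminescence from SAH made as NTMT1 methylates SPKRIA peptide using SAM; nearly all actives have a fitted effect of over 65% in size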
# N-terminal Xaa-Pro-Lys N-methyltransferase 1 (Homo sapiens), sequence (Q9BV86 whole entry, looked up): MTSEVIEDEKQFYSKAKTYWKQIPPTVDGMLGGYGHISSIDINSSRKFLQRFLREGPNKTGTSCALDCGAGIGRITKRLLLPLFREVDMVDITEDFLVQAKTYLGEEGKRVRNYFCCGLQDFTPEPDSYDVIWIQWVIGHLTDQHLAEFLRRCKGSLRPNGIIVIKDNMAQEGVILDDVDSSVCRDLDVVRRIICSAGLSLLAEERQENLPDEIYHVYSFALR
# Summary of the method: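 qHTS format: NTMT1 125 nM, SAM 100 uM, peptide SPKRIA 1 uM final; 15 min compound preincubation, 30 min reaction at room temperature. MTase-Glo luminescence.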
# [11] = molecular target: Cytochrome P450 3A4 (Homo sapiens) (UniProt P08684); assay: Cytochrome P450 family 3 subfamily A member 4 (CYP3A4) small molecule antagonists: luciferase qHTS assay (AID 1645841; active means well fitted curve in the direction sought with a large enough effect in the repeat runs; an effect the other way counts as inactive or inconclusive; further: nearly all actives have a fitted effect of over 45% in size; further: potency means the concentration at half of the fitted maximal effect)
# Cytochrome P450 3A4 (Homo sapiens), sequence (P08684 whole entry, looked up): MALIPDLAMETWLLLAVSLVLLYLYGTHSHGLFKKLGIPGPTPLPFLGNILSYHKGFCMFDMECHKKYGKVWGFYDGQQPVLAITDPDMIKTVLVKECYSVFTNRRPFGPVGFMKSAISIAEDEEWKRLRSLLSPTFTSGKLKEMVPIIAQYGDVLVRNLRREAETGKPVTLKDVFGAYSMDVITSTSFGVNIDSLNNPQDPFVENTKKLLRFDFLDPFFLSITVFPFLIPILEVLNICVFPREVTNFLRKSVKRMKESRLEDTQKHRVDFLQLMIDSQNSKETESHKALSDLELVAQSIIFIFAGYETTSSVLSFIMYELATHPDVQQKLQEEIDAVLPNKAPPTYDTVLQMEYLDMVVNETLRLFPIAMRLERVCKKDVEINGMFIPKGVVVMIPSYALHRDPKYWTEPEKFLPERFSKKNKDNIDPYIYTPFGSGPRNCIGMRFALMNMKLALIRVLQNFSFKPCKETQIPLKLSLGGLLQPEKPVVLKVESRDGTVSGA
# Summary of the method: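 Luminescent CYP3A4 activity readout: compounds plus enzyme-substrate mix 10 min at room temperature, reaction started with NADPH regenerating system for 1 h, stopped with detection reagent, read after 20 min. Ketoconazole served as control.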
smiles,measurement,setting,value
COc1cccc(OC)c1-c1nc(C(=O)N[C@@H](CC(C)C)C(=O)O)cn1-c1ccnc2cc(Cl)ccc12,Potency,[1],inactive
same,Potency,[2],inactive
same,Potency,[3],inactive
same,Potency,[4],inactive
same,Potency,[5],inactive
CCOC(=O)CSc1nc2c(sc3ccccc32)c(=O)n1CCCN1CCCC1,Potency,[1],inactive
same,Potency,[2],0.849 µM (active)
same,Potency,[3],13.5 µM (active)
same,Potency,[4],inactive
same,Potency,[5],inactive
COc1ccc(C(=O)NCc2cc(C(C)C)no2)cc1OC1CCN(C)CC1,Potency,[1],inactive
same,Potency,[2],inactive
same,Potency,[3],inactive
same,Potency,[4],inactive
same,Potency,[5],inactive
CCCN1CCC[C@@H](c2cccc(S(C)(=O)=O)c2)C1,Potency,[1],inactive
same,Potency,[2],15.1 µM (active)
same,Potency,[3],inactive
same,Potency,[4],inactive
same,Potency,[5],inactive
Nc1ncnc2c1c(COc1cccc(Cl)c1)nn2C1CCOCC1,Potency,[1],inactive
same,Potency,[2],inactive
same,Potency,[3],12 µM (active)
same,Potency,[4],14.8 µM (active)
same,Potency,[5],16.6 µM (active)
CCOc1ncc(S(=O)(=O)N2CCN(CC)CC2)cc1-c1nc2c(CC)n(CCOC)nc2c(=O)[nH]1,Potency,[1],inactive
same,Potency,[2],inactive
same,Potency,[3],10.7 µM (active)
same,Potency,[4],inactive
same,Potency,[5],inactive
Nc1ncnc2c1ncn2[C@H]1O[C@@H](C(=O)N2CCN(CC(=O)Nc3cccc4c3CNC4=O)CC2)[C@H](O)[C@@H]1O,Potency,[1],inactive
same,Potency,[2],inactive
same,Potency,[3],inactive
same,Potency,[4],inactive
same,Potency,[5],inactive
same,activity,[6],-12.8%
same,Potency,[7],21.5 µM (active)
same,activity,[8],-14.5%
same,activity,[9],-35.1%
CC(CNS(=O)(=O)C(C)C)c1ccc(-c2ccc(C#N)cc2)cc1 (stereo not drawn),Potency,[1],inactive
same,Potency,[2],inactive
same,Potency,[3],inactive
same,Potency,[5],8.17 µM (active)
CC[C@H](NC(=O)c1c(O)c(-c2ccccc2)nc2ccccc12)c1ccccc1,Potency,[1],inactive
same,Potency,[3],16.9 µM (active)
same,Potency,[4],inactive
O=C(c1c2ccccc2cc2ccccc12)N1CCC(N2CCC[C@@H](C(=O)N3CCOCC3)C2)CC1,Potency,[1],inactive
same,Potency,[3],inactive
same,Potency,[4],inactive
same,Potency,[5],inactive
CC(C)Oc1ccc(-c2nc(-c3cccc4c3CCC4NCCC(=O)O)no2)cc1C#N (stereo not drawn),Potency,[1],inactive
same,Potency,[3],inactive
same,Potency,[4],inactive
same,Potency,[5],inactive
CC(C)c1c(NC(=O)Nc2ccc(Cl)cc2)c(=O)n(-c2ccccc2)n1C,Potency,[1],inactive
same,Potency,[2],12 µM (active)
same,Potency,[4],inactive
same,Potency,[5],inactive
CCCCC(=O)N1c2ccccc2NC2=C(C(=O)CCC2)C1c1ccccc1Cl (stereo not drawn),Potency,[1],inactive
same,Potency,[3],12 µM (active)
CS(=O)(=O)c1ccccc1N1CCN(c2nc3c(c(=O)[nH]2)CSCC3)CC1,Potency,[1],inactive
same,Potency,[3],8.49 µM (active)
same,Potency,[4],inactive
same,Potency,[5],inactive
CCOC(=O)CNC(=O)[C@@H]1CCCN1C(=O)Cc1ccccc1 (PhAc-Pro-Gly-OEt),Potency,[1],inactive
same,Potency,[2],inactive
same,Potency,[4],inactive
same,Potency,[5],inactive
COc1cccc(C(=O)NCCNc2nc3cc(C)cc(C)c3cc2C#N)c1,Potency,[1],inactive
same,Potency,[3],1.69 µM (active)
same,Potency,[10],inactive
same,Potency,[5],inactive
O=C(NC1Cc2ccccc2N(C[C@@H](O)CO)C1=O)c1cc2cc(Cl)sc2[nH]1 (stereo partly drawn),Potency,[1],inactive
same,Potency,[3],21.3 µM (active)
FC(F)(F)c1nnc2c(Sc3ccccc3)nc3ccc(Cl)cc3n12,Potency,[1],inactive
same,Potency,[2],inactive
same,Potency,[4],4.09 µM (active)
same,Potency,[5],3.65 µM (active)
COC(=O)Cn1nc(-c2cccc(OC)c2)c2ccccc21,Potency,[1],inactive
same,Potency,[3],13.5 µM (active)
same,Potency,[4],inactive
same,Potency,[5],inactive
Cc1ccc(-c2c(-c3nn(C)c4ncnc(N5CCC(N6CCCCC6)C5)c34)cnn2C)cc1 (stereo not drawn),Potency,[1],inactive
same,Potency,[11],0.12 µM (active)
same,Potency,[3],19 µM (active)
same,Potency,[4],inactive
same,Potency,[5],inactive
COc1cc(Nc2nc3c(s2)CCCC3c2ccccc2)ccc1-n1cnc(C)c1 (stereo not drawn),Potency,[1],inactive
same,Potency,[2],0.275 µM (active)
same,"activity change, negative = viability loss",[4],-1.48% [at 9.23 µM] (inactive)
same,outcome,[5],inactive [at 9.23 µM]
Cc1cc(C(=O)N2Cc3cnn(C)c3Nc3ccccc32)ccc1CNC(=O)N1CCN(Cc2cc(O)cc(O)c2)CC1,Potency,[1],inactive
same,Potency,[3],2.39 µM (active)
same,Potency,[4],inactive
same,Potency,[5],inactive
NC(=O)c1ccc(F)c2c1C[C@@H](N(C1CCC1)C1CCC1)CO2,Potency,[1],inactive
same,Potency,[3],inactive
same,Potency,[4],inactive
same,Potency,[5],inactive
COc1ccc(N2CCN(CCCNC(=O)Cn3c(=O)c4cccn4c4c(C)ccnc43)CC2)cc1,Potency,[1],inactive
same,Potency,[2],inactive
same,Potency,[4],inactive
same,Potency,[5],inactive
COc1ccc(CCc2nc3cc(-c4c(C)noc4C)ccc3n2C[C@H](C)N2CCOCC2)cc1Cl,Potency,[1],inactive
same,Potency,[3],15.1 µM (active)
same,Potency,[4],3.65 µM (active)
same,Potency,[5],2.58 µM (active)
Cc1nnc(-c2sc(NC(=O)[C@H](C(C)C)n3c(=O)[nH]c4ccccc4c3=O)nc2C)o1,Potency,[1],inactive
same,Potency,[3],9.52 µM (active)
same,Potency,[4],inactive
same,Potency,[5],inactive
CN1CCN(C2=Nc3ccccc3Nc3ccc(O)cc32)CC1,Potency,[1],inactive
same,Potency,[3],inactive
same,Potency,[4],inactive
same,Potency,[5],inactive
O=C(Nc1ccc(N2CCC(C(=O)N3CCOCC3)CC2)cc1)c1cnc(Oc2ccccc2)nc1,Potency,[1],inactive
same,Potency,[2],inactive
same,Potency,[4],inactive
same,Potency,[5],inactive
CCNC(=O)C1CC(F)(c2ccc(CN3CCCC3)c(F)c2)C1 (stereo not drawn),Potency,[1],inactive
same,Potency,[11],inactive
same,Potency,[3],inactive
same,Potency,[4],inactive
same,Potency,[5],inactive
O=C(Nc1cc(-c2ccccc2)nn1-c1ccccc1)c1ccc([N+](=O)[O-])cc1,Potency,[1],inactive
same,Potency,[3],1.51 µM (active)
same,Potency,[4],inactive
same,Potency,[5],inactive

# Source: PubChem BioAssay (NCATS)
